From PubChem BioAssay (EPA / NIEHS)
Results filed as inconclusive are left out. Calls of active or inactive are those of the source. The calls were made as follows, unless noted: active = hit-call score of the fitted dose curve at least 0.9, where 1 is the maximum; inactive = score below 0.9.

How the values were obtained:
[1] = read-out: Interleukin-8 (IL8), CXCL8 (gene 3576); experiment: BSK_3C_IL8: BioMAP Diversity Plus: 3C Assay for Interleukin-8 (IL8) Biomarker Activity (AID 2283020); details: primary human endothelial cells (HUVEC); actives raise or lower the signal
Method in brief: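 IL-8 was measured by ELISA in HUVEC cultures 24 h after chemical dosing, with gain or loss of signal fitted relative to DMSO. Parallel SRB total-protein staining tracked overt cytotoxicity.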

[2] = read-out: Monokine induced gamma interferon (MIG), CXCL9 (gene 4283); experiment: BSK_3C_MIG: BioMAP Diversity Plus: 3C Assay for Monokine induced gamma interferon (MIG) Biomarker Activity (AID 2283021); details: primary human endothelial cells (HUVEC); actives raise or lower the signal
Method in brief: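 ELISA measurement of MIG in human umbilical vein endothelial cells 24 h after treatment. Cytotoxicity tracked by SRB staining in parallel cultures; gain or loss of signal fitted relative to DMSO.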

[3] = BSK_3C_SRB: Viability Assessment in the BioMAP Diversity Plus: 3C Assay (AID 2283023); details: primary human endothelial cells (HUVEC);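 also: fitted both ways against DMSO so a hit may be signal rise or drop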
Method in brief: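 Overt cytotoxicity is gauged in parallel confluent HUVEC cultures by SRB total-protein staining at the time of biomarker measurement, 24 h after dosing. Gain or loss of signal is fitted versus DMSO.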

[4] = read-out: Matrix Metallopeptidase 1 (MMP1), MMP1 (gene 4312); experiment: BSK_BE3C_MMP1: BioMAP Diversity Plus: BE3C Assay for Matrix Metallopeptidase 1 (MMP1) Biomarker Activity (AID 2283024); details: primary human bronchial epithelial cells; actives raise or lower the signal
Method in brief: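 ELISA measurement of MMP-1 after 24 h compound exposure of primary human bronchial epithelial cells. Changes in either direction fitted relative to DMSO; parallel SRB staining checked overt cytotoxicity.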

[5] = BSK_3C_Vis: BioMAP Diversity Plus: 3C Assay for Morphology Visualization (AID 2283025); details: primary human endothelial cells (HUVEC);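 also: fitted both ways so gain or loss versus DMSO counts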
Method in brief: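 Light-microscopy visualization of HUVEC cultures at 24 h post-treatment, with DMSO as baseline for bidirectional fitting.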

[6] = read-out: Pselectin, SELP (gene 6403); experiment: BSK_4H_Pselectin: BioMAP Diversity Plus: 4H Assay for Pselectin Biomarker Activity (AID 2283026); details: primary human endothelial cells (HUVEC); actives raise or lower the signal
Method in brief: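 ELISA of surface P-selectin on HUVEC, 24 h after dosing, with parallel SRB staining (0.1% after 10% TCA fixation, 560 nm) for overt cytotoxicity. Activity fitted in both directions relative to DMSO.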

[7] = BSK_4H_SRB: Viability Assessment in the BioMAP Diversity Plus: 4H Assay (AID 2283027); details: primary human endothelial cells (HUVEC);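 also: cells exposed to compound for 24 h before staining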
Method in brief: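 Cytotoxicity readout: sulforhodamine B (0.1%) staining of total protein after 10% TCA fixation, measured at 560 nm in human umbilical vein endothelium at 24 h. DMSO set the baseline; fitting was bidirectional.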

[8] = BSK_BE3C_SRB: Viability Assessment in the BioMAP Diversity Plus: BE3C Assay (AID 2283028); details: primary human bronchial epithelial cells
Method in brief: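 SRB total-protein staining (0.1%, after TCA fixation) of chemically dosed human bronchial epithelial primary cells at 24 h; DMSO serves as the negative control for bidirectional curve fitting.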

[9] = read-out: Thrombomodulin, THBD (gene 7056); experiment: BSK_3C_Thrombomodulin: BioMAP Diversity Plus: 3C Assay for Thrombomodulin Biomarker Activity (AID 2283029); details: primary human endothelial cells (HUVEC); actives raise or lower the signal
Method in brief: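 ELISA measurement of thrombomodulin on HUVEC surface 24 h after chemical dosing; activity fitted in both directions relative to DMSO vehicle.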

[10] = read-out: Urokinase-type plasminogen activator receptor (uPAR), PLAUR (gene 5329); experiment: BSK_4H_uPAR: BioMAP Diversity Plus: 4H Assay for Urokinase-type plasminogen activator receptor (uPAR) Biomarker Activity (AID 2283030); details: primary human endothelial cells (HUVEC); actives raise or lower the signal
Method in brief: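 Endpoint derived via bidirectional curve fitting against DMSO baseline; readout was ELISA detection of uPAR on umbilical vein endothelial cells at 24 h post-treatment, with SRB-stained parallel cultures assessing cytotoxicity.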

[11] = read-out: Vascular endothelial growth factor receptor 2 (Homo sapiens) (UniProt P35968); experiment: BSK_4H_VEGFRII: BioMAP Diversity Plus: 4H Assay for Vascular endothelial growth factor receptor 2 (VEGFR2) Biomarker Activity (AID 2283031); details: primary human endothelial cells (HUVEC); actives raise or lower the signal
Method in brief: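 In this multiplexed HUVEC system, biomarker ELISA was performed after 24 h chemical exposure. Parallel SRB staining (TCA fixation, 560 nm) tracked cytotoxicity; DMSO served as baseline.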

[12] = read-out: Human Leukocyte Antigen - DR isotype (HLADR), HLA-DRA (gene 3122); experiment: BSK_BE3C_HLADR: BioMAP Diversity Plus: BE3C Assay for Human Leukocyte Antigen - DR isotype (HLADR) Biomarker Activity (AID 2283032); details: primary human bronchial epithelial cells; actives raise or lower the signal
Method in brief: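 Cell-surface HLA-DR ELISA readout at 24 h after dosing in the BE3C primary human lung bronchial epithelial system; gain or loss of signal against DMSO, with parallel sulforhodamine B staining of total protein for overt cytotoxicity.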

[13] = read-out: Vascular cell adhesion molecule 1 (VCAM1), VCAM1 (gene 7412); experiment: BSK_4H_VCAM1: BioMAP Diversity Plus: 4H Assay for Vascular cell adhesion molecule 1 (VCAM1) Biomarker Activity (AID 2283033); details: primary human endothelial cells (HUVEC); actives raise or lower the signal;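 also: cell-surface VCAM-1 protein measured by ELISA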
Method in brief: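 VCAM-1 ELISA read 24 h after chemical dosing of HUVEC in the BioMAP 4H system, with gain or loss of signal fitted relative to DMSO. Parallel SRB staining (560 nm) checked overt cytotoxicity.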

[14] = read-out: Interferon-gamma inducible Protein 10 (IP10), CXCL10 (gene 3627); experiment: BSK_BE3C_IP10: BioMAP Diversity Plus: BE3C Assay for Interferon-gamma inducible Protein 10 (IP10) Biomarker Activity (AID 2283034); details: primary human bronchial epithelial cells; actives raise or lower the signal
Method in brief: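 IP-10 quantified by ELISA in human primary bronchial epithelial cell cultures at 24 hours post-dosing. Gain or loss of signal fitted relative to DMSO; parallel SRB staining assessed overt cytotoxicity.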

[15] = read-out: Transforming growth factor beta 1 (TGFb1), TGFB1 (gene 7040); experiment: BSK_BE3C_TGFb1: BioMAP Diversity Plus: BE3C Assay for Transforming growth factor beta 1 (TGFb1) Biomarker Activity (AID 2283036;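 also: TGF-b1 protein level measured by ELISA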); details: primary human bronchial epithelial cells; actives raise or lower the signal
Method in brief: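 ELISA readout of TGF-b1 from human lung bronchial epithelial primary cells, taken 24 h post-treatment. Gain or loss of signal fitted relative to DMSO baseline, with parallel SRB staining for overt cytotoxicity.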

[16] = read-out: Plasminogen activator inhibitor-1 (PAI1), SERPINE1 (gene 5054); experiment: BSK_BE3C_PAI1: BioMAP Diversity Plus: BE3C Assay for Plasminogen activator inhibitor-1 (PAI1) Biomarker Activity (AID 2283037); details: primary human bronchial epithelial cells; actives raise or lower the signal
Method in brief: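 PAI-1 was measured by ELISA in human primary bronchial epithelial cultures 24 h after chemical dosing, with cytotoxicity checked by SRB total-protein staining in parallel cultures. Activity was fitted in both directions relative to DMSO.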

[17] = read-out: urokinase plasminogen activator (uPA), PLAU (gene 5328); experiment: BSK_BE3C_uPA: BioMAP Diversity Plus: BE3C Assay for urokinase plasminogen activator (uPA) Biomarker Activity (AID 2283038); details: primary human bronchial epithelial cells; actives raise or lower the signal;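 also: uPA protein level quantified by ELISA in cell cultures; uPA read one day after compound addition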
Method in brief: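 Using confluent primary human lung bronchial epithelial cultures, we dosed chemicals, waited 24 h, then ran a uPA ELISA, fitting bidirectionally against DMSO.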

[18] = read-out: Urokinase-type plasminogen activator receptor (uPAR), PLAUR (gene 5329); experiment: BSK_BE3C_uPAR: BioMAP Diversity Plus: BE3C Assay for Urokinase-type plasminogen activator receptor (uPAR) Biomarker Activity (AID 2283039); details: primary human bronchial epithelial cells; actives raise or lower the signal;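 also: cells exposed to compound for one day before measurement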
Method in brief: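 uPAR levels were measured by ELISA after 24 h compound treatment of primary human bronchial epithelial cells, fitted in both directions relative to DMSO. Parallel SRB staining served as the cytotoxicity read-out.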

[19] = read-out: Monokine induced gamma interferon (MIG), CXCL9 (gene 4283); experiment: BSK_BE3C_MIG: BioMAP Diversity Plus: BE3C Assay for Monokine induced gamma interferon (MIG) Biomarker Activity (AID 2283035); details: primary human bronchial epithelial cells; actives raise or lower the signal;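 also: MIG protein measured by ELISA in BE3C cultures after 24 h of dosing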
Method in brief: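 hu bronchial epithelial 1° cells, 24 h cpd; MIG by ELISA; bidirectional fit, DMSO = baseline.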

[20] = target: human Vitamin D Receptor (VDR), VDR (gene 7421) (UniProt P11473); experiment: ATG_VDR_TRANS: Attagene TRANS-FACTORIAL HepG2 Assay for human Vitamin D Receptor (VDR) (AID 2283022; active = hit-call score of the fitted dose curve at least 0.9, where 1 is the maximum)
human Vitamin D Receptor (VDR), VDR (gene 7421), sequence (P11473 whole entry, looked up): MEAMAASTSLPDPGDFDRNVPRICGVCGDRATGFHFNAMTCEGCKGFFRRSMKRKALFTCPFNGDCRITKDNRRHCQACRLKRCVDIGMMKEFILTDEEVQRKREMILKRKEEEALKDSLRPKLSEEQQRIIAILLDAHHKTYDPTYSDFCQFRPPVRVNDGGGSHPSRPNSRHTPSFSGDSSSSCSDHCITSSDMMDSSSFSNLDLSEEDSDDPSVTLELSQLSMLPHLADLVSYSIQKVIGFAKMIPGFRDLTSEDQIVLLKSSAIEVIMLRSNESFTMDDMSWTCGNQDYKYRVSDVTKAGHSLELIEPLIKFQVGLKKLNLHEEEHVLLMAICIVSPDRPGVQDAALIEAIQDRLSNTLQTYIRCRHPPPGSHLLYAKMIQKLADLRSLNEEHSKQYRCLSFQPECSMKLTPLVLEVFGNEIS
Method in brief: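 Multiplexed TRANS reporter in HepG2; 24 h treatment; reporter mRNA by RT-PCR plus capillary electrophoresis; upregulation scored relative to DMSO.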

Measured: outcome

Nc1ccc2c(c1)C(=O)c1ccccc1C2=O
not listed: [19] | [20]
inactive: all other assays above

COc1cc(C=O)ccc1O
not listed: [4] | [8] | [14] | [20]
inactive: all other assays above

CCCCCC(=O)O
not listed: [1] | [14]
inactive: all other assays above
